Consider 54 compounds from ChEMBL document CHEMBL4513216, “Probing the Open Global Health Chemical Diversity Library for Multistage-Active Starting Points for Next-Generation Antimalarials” (ACS Infect Dis, 2020).

The campaign covered roughly 69,000 compounds. About 8,600 (12%) showed an effect of 50% or more. The sample as a whole holds a higher share of strong results than the screen did.

In this assay the test system is Plasmodium berghei. The experiment in a line: Screen against P. berghei liver stage (PbLuc), transformed with Luciferase, at 10uM. The class given is functional, HepG2. The conditions noted are these: tested at 10 uM.
Regarding `N#Cc1ccc(CN2CCCCC2Cn2cccn2)cc1` (centres undefined), the INHIBITION is -32%.

Turning to `CN1CCOC(C(=O)Nc2ccc3[nH]nnc3c2)C1` (centres undefined), the INHIBITION amounted to 59.7%.

As for `O=C(C1CCOC1)N1CCC2(CCN(Cc3nccs3)CC2)CC1` (centres undefined), the INHIBITION was found to be 52%.

As for `CCSc1cc(C(=O)NCC(C)(C)N(C)C)ccn1`, the INHIBITION is on record as 15.7%.

With `Cc1cc(NCCCOC(C)C)c2nncn2n1`, the INHIBITION is listed as 13.4%.

`c1ccn2c(SCC3CN=C(N4CCOCC4)S3)ncc2c1` (centres undefined): the INHIBITION is recorded as 0.705%.

`COC(=O)C(CNC(=O)Nc1cn[nH]c1)Cc1cccc(C)c1` (centres undefined): the INHIBITION is reported as 11.9%.

Turning to `O=C(NC[C@H]1C[C@@H]2CN(C(=O)c3ccco3)C[C@@H]2O1)c1ccsc1`, the INHIBITION is listed as 18.6%.

Take `O=C(COc1ccccc1)N1CCCC1c1ccc[nH]1` (centres undefined): the INHIBITION worked out at -23.3%.

For the compound `COc1cccc(C(C(=O)O)N2CCCN(c3ccnc(C)c3)CC2)c1` (centres undefined), the INHIBITION is recorded as 27.6%.

In the case of `Cc1noc(C)c1C(=O)NCC(C)N1CCc2ccccc21` (centres undefined), the INHIBITION came out at 13.6%.

Take `Cc1cccc(C(=O)N(C)C2CCN(c3ccccn3)CC2)c1C`: the INHIBITION was 37.3%.

As for `CC(=O)N1CCCCC1c1nc(C)cc(-c2ccccc2C(=O)O)n1` (centres undefined), the INHIBITION was 15.9%.

As to `CCC1CN(CCNS(C)(=O)=O)c2ccccc2O1` (centres undefined), the INHIBITION amounted to -4.46%.

With `Cc1cc2ccccc2n1CC(=O)NCC(=O)N1CCOCC1`, the INHIBITION is recorded as 8.41%.

On to `O=C(NC1COC2(CCN(Cc3cccs3)CC2)C1)c1ccccn1` (centres undefined), for which the INHIBITION is given as 20.9%.

With `Clc1ccc(OCCNCCn2cccn2)cc1`, the INHIBITION is 9.14%.

`CSc1nccc(N2CCC3(CCCN(CCc4ccccc4)C3)C2)n1` (centres undefined): the INHIBITION worked out at 85.2%.

Take `CN(CCc1cnn(C)c1)C(=O)CN1C(=O)OC[C@@H]1c1ccccc1`: the INHIBITION was determined as 50.8%.

Take `CC/C(C)=C/CCN1CCN(C)C2(CCNC(=O)CC2)C1` (centres undefined): the INHIBITION is reported as 35.9%.

As for `CN1CCOC(C(=O)Nc2ccc3c(c2)nc(C(C)(C)C)n3C)C1` (centres undefined), the INHIBITION stood at 93.9%.

As to `CS(=O)(=O)CCNC1CCCN(Cc2noc(C3CC3)n2)C1` (centres undefined), the INHIBITION was determined as 40.4%.

As to `CN(C)c1cc(CNC(=O)c2ccccc2Cl)ccn1`, the INHIBITION was determined as -7.35%.

Turning to `c1nc(NCc2cc3n(n2)CCN(C2CCCCC2)C3)c2nc[nH]c2n1`, the INHIBITION was 78.5%.

As for `CCSCCNC(=O)c1cnc(-c2ccccc2)nc1O`, the INHIBITION came out at 40.3%.

Turning to `CCC(C)(C)NC(=O)CSCc1ccc(S(=O)(=O)N(C)C)o1`, the INHIBITION came out at 3.73%.

As to `c1ccc(CN2CCOC3(CCCN(c4nccs4)C3)C2)cc1` (centres undefined), the INHIBITION is given as 43.9%.

In the case of `O=C(c1cnccn1)N1CCCC2(CCN(Cc3ccsc3)CC2)C1`, the INHIBITION is given as -67.6%.

Consider `CCc1nc(CN2CCCCC2C(N)=O)cs1` (centres undefined), for which the INHIBITION is -2.43%.

Turning to `CN(C)S(=O)(=O)N1C[C@@H](OCc2ccccn2)[C@H]2OCCC[C@H]21`, the INHIBITION is 56.1%.

Consider `Cc1ccccc1NC(=O)N1CCN(Cc2noc(C3CC3)n2)CC1`, for which the INHIBITION stood at 58.5%.

In the case of `CCS(=O)(=O)NCc1nc(C)cc(N2CCCC2)n1`, the INHIBITION is 25.1%.

For the compound `COc1ccc(CN2C[C@@H]3CCCO[C@@H]3[C@H](NC(=O)CC3CC3)C2)cc1`, the INHIBITION is on record as -3.52%.

On to `COCCC(=O)N1CC2(CCN(Cc3ccoc3)C2)C1`, for which the INHIBITION came out at 54.6%.

On to `O=C(NCc1ccc(-n2cncn2)nc1)c1cc[nH]n1`, for which the INHIBITION was found to be 17.9%.

In the case of `O=c1[nH]c(NC2CCCC2)nc2nccc(-c3ccsc3)c12`, the INHIBITION came out at 61.1%.

Regarding `Cc1cc(C(=O)N2CCC3(CC2)CC(c2cccnc2)C(=O)N3C)no1` (centres undefined), the INHIBITION is listed as -36.5%.

`CCn1nc2c(cc1=O)CN(CC(=O)Nc1nccs1)CC2`: the INHIBITION worked out at 18.2%.

Consider `COCCCN1CC2(CCN(Cc3ncc[nH]3)CC2)CC1=O`, for which the INHIBITION is listed as 28.7%.

Turning to `CC1CN(Cc2cccnc2)CCN1c1ccc2nncn2n1` (centres undefined), the INHIBITION is on record as 16.9%.

In the case of `COc1ccccc1CCNC(=O)CNCC1CN(C)CCO1` (centres undefined), the INHIBITION was 11%.

As for `Cc1nc(C(C)C)sc1C(=O)N1CCN(C2CN3CCC2CC3)CC1` (centres undefined), the INHIBITION was -6.91%.

On to `N#Cc1cccc(CN2CCCC2Cn2cccn2)c1` (centres undefined), for which the INHIBITION amounted to -11.4%.

On to `CC(C)n1nc(CN2CCOCC2)c2c1CN(Cc1ccsc1)C2`, for which the INHIBITION is -18.2%.

Regarding `Cc1ccn(-c2ccccc2NCc2ccccn2)n1`, the INHIBITION came to 2.37%.

Consider `CCCn1cc(C(=O)NCC(=O)NC2CC2)c(C)n1`, for which the INHIBITION is listed as 60.3%.

On to `COC(=O)c1cccn1C1CCN(Cc2nc3ccccc3o2)CC1`, for which the INHIBITION was 15.6%.

Take `CCc1cc(C(=O)N2CC[C@@H](c3ccc4c(c3)OCO4)[C@H](O)C2)[nH]n1`: the INHIBITION is on record as -5.22%.

As for `Cc1nn(C)c(C)c1CNC(=O)c1cc(NC(=O)C2CC2)n(C)n1`, the INHIBITION is given as 31.35%.

Consider `Cn1cc(CN2CCC(c3cc(CCO)[nH]n3)C2)cn1` (centres undefined), for which the INHIBITION is on record as 39.8%.

As for `Cn1cc(CN2CCOC3(CCCN(C(=O)c4ccco4)C3)C2)cn1` (centres undefined), the INHIBITION is 8.47%.

In the case of `CS(=O)(=O)CCN(CCCO)C1CCc2ccccc21` (centres undefined), the INHIBITION is given as 18.3%.

Regarding `C=Cn1cc(CN2CCN(CC3(c4ccccc4)CC3)CC2)c(C)n1`, the INHIBITION amounted to 26.57%.

Consider `Cc1nc(C(C)C)sc1C(=O)NCCNc1ncccc1C#N`, for which the INHIBITION is -29.1%.
